Experimental data published in PubChem BioAssay (NCI).
The panel holds about 83,000 compounds, 20% with a hit somewhere; the sample as a whole holds those more often.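 Activity criterion: percent growth below 10, measured after cells in 96-well plates were exposed to a single compound concentration for 48 hours.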 Active and inactive are the calls of the source.

Experiments:
Experiment in all cases: NCI-60 one-dose screen, 48 h (100 = growth as untreated, 0 = no growth, -100 = all killed)
Conditions in all cases: 10 µM unless noted
SK-MEL-2 melanoma = tested on: SK-MEL-2 melanoma
EKVX NSCLC = tested on: EKVX NSCLC
SN12C renal = tested on: SN12C renal
UO-31 renal = tested on: UO-31 renal
TK-10 renal = tested on: TK-10 renal
ACHN renal = tested on: ACHN renal
CAKI-1 renal = tested on: CAKI-1 renal
A498 renal = tested on: A498 renal
CCRF-CEM leukemia = tested on: CCRF-CEM leukemia
MOLT-4 leukemia = tested on: MOLT-4 leukemia
RPMI-8226 leukemia = tested on: RPMI-8226 leukemia
OVCAR-8 ovarian = tested on: OVCAR-8 ovarian
OVCAR-5 ovarian = tested on: OVCAR-5 ovarian
OVCAR-4 ovarian = tested on: OVCAR-4 ovarian
SK-OV-3 ovarian = tested on: SK-OV-3 ovarian
IGROV1 ovarian = tested on: IGROV1 ovarian
OVCAR-3 ovarian = tested on: OVCAR-3 ovarian
HS 578T breast = tested on: HS 578T breast
NCI/ADR-RES ovarian = tested on: NCI/ADR-RES ovarian
SR leukemia = tested on: SR leukemia

Measured: growth

NS(=O)(=O)c1ccc(-n2nc(C(=O)N/N=C\c3ccc(F)cc3)cc2-c2ccc(Br)cc2)cc1
inactive: SK-MEL-2 melanoma 80% | EKVX NSCLC 72.7% | SN12C renal 92.7% | UO-31 renal 75% | TK-10 renal 121% | ACHN renal 88.2% | CAKI-1 renal 41.8% | A498 renal 31.9% | CCRF-CEM leukemia 74.8% | MOLT-4 leukemia 80.4% | RPMI-8226 leukemia 94.9% | OVCAR-8 ovarian 94.5% | OVCAR-5 ovarian 94.9% | OVCAR-4 ovarian 87.2% | SK-OV-3 ovarian 88.6% | IGROV1 ovarian 73.6% | OVCAR-3 ovarian 82.3% | HS 578T breast 72.1% | NCI/ADR-RES ovarian 67.8%

CN1C(=O)CNC(=O)[C@H](NC(=O)c2nc3ccccc3cc2O)CSSC[C@H]1C(=O)NCCCc1nc2ccccc2cc1O
inactive: EKVX NSCLC 85.4% | SN12C renal 73.4% | UO-31 renal 62.6% | TK-10 renal 75% | ACHN renal 82.3% | CAKI-1 renal 107% | A498 renal 118% | CCRF-CEM leukemia 14.3% | OVCAR-5 ovarian 121% | OVCAR-4 ovarian 96% | SK-OV-3 ovarian 113% | HS 578T breast 90.7% | NCI/ADR-RES ovarian 102%
active: SK-MEL-2 melanoma -12.5% | MOLT-4 leukemia -4.7% | SR leukemia -46.3% | OVCAR-3 ovarian 9.86%

Cc1ccc(C(=O)NN2C(=O)CSC2c2ccc(Cl)cc2)cn1 (centres undefined)
inactive: SK-MEL-2 melanoma 102% | EKVX NSCLC 110% | SN12C renal 91.4% | UO-31 renal 21.8% | TK-10 renal 128% | ACHN renal 96.5% | CAKI-1 renal 80.7% | A498 renal 164% | CCRF-CEM leukemia 117% | MOLT-4 leukemia 82.2% | SR leukemia 80.8% | OVCAR-5 ovarian 92.3% | OVCAR-4 ovarian 101% | SK-OV-3 ovarian 97.1% | IGROV1 ovarian 54.8% | OVCAR-3 ovarian 111% | HS 578T breast 130% | NCI/ADR-RES ovarian 93.2%

CCc1ccc(Oc2c(-c3ccc(OCc4ccc(Cl)cc4)cc3O)nn(C)c2C(F)(F)F)cc1
active: SK-MEL-2 melanoma -30.7% | EKVX NSCLC 9.36% | SN12C renal 4.95% | UO-31 renal -22.9% | TK-10 renal -1.88% | ACHN renal 5.42% | CAKI-1 renal 3.34% | A498 renal -22.6% | CCRF-CEM leukemia 1.82% | MOLT-4 leukemia -13.6% | SR leukemia -26.4% | SK-OV-3 ovarian -6.92% | OVCAR-3 ovarian -20.9% | HS 578T breast 7.74% | NCI/ADR-RES ovarian -3.62%
inactive: OVCAR-5 ovarian 13.2% | OVCAR-4 ovarian 12.5% | IGROV1 ovarian 24.3%

Cc1ccc(S(=O)(=O)Oc2ccc(NC(=O)c3ccc(Cl)cc3)cc2)cc1
inactive: SK-MEL-2 melanoma 99.8% | EKVX NSCLC 91.3% | SN12C renal 96.1% | UO-31 renal 91.6% | TK-10 renal 92.5% | ACHN renal 102% | CAKI-1 renal 100% | A498 renal 93.9% | CCRF-CEM leukemia 104% | MOLT-4 leukemia 104% | SR leukemia 93.6% | OVCAR-5 ovarian 107% | OVCAR-4 ovarian 96.5% | SK-OV-3 ovarian 98.5% | IGROV1 ovarian 97.8% | OVCAR-3 ovarian 103% | HS 578T breast 107% | NCI/ADR-RES ovarian 99.4%

COc1ccc(C(=O)n2nc(-c3ccccc3)nc2N)cc1OC
inactive: SK-MEL-2 melanoma 103% | EKVX NSCLC 88.2% | SN12C renal 90.5% | UO-31 renal 70.5% | TK-10 renal 112% | ACHN renal 82.4% | CAKI-1 renal 84.3% | A498 renal 83.7% | CCRF-CEM leukemia 86.8% | MOLT-4 leukemia 87.8% | SR leukemia 80.6% | OVCAR-5 ovarian 96.7% | SK-OV-3 ovarian 80.8% | IGROV1 ovarian 73.5% | OVCAR-3 ovarian 94.5% | HS 578T breast 92.1% | NCI/ADR-RES ovarian 96.5%

Cc1ccc(/C=C(\C#N)n2nc3cccc(F)c3n2)cc1
inactive: SK-MEL-2 melanoma 95.5% | EKVX NSCLC 83.5% | SN12C renal 95.3% | UO-31 renal 72.3% | TK-10 renal 90.8% | ACHN renal 79.7% | CAKI-1 renal 58.8% | A498 renal 56% | CCRF-CEM leukemia 104% | MOLT-4 leukemia 102% | SR leukemia 62.8% | OVCAR-5 ovarian 97.1% | OVCAR-4 ovarian 97% | SK-OV-3 ovarian 107% | IGROV1 ovarian 90.9% | OVCAR-3 ovarian 84.4% | HS 578T breast 91.5% | NCI/ADR-RES ovarian 86%

COc1ccc(-c2cc(-c3cc(OC)c(OC)c(OC)c3)nc(N3CCOCC3)c2C#N)cc1
active: CAKI-1 renal -22.7%
inactive: SK-MEL-2 melanoma 76.1% | EKVX NSCLC 64.9% | SN12C renal 81% | UO-31 renal 63.7% | TK-10 renal 100% | ACHN renal 68.3% | A498 renal 76.7% | CCRF-CEM leukemia 89.9% | MOLT-4 leukemia 56.7% | RPMI-8226 leukemia 63.7% | OVCAR-8 ovarian 78.9% | OVCAR-5 ovarian 78.4% | OVCAR-4 ovarian 85.8% | SK-OV-3 ovarian 98.2% | IGROV1 ovarian 77.6% | OVCAR-3 ovarian 82.9% | HS 578T breast 67.5% | NCI/ADR-RES ovarian 29.9%

Cc1cc2nc3ccc(N=Nc4ccc(N(C)C)cc4)cc3n(-c3ccccc3)c-2cc1=N
active: SK-MEL-2 melanoma -94.6% | EKVX NSCLC -94.6% | SN12C renal -52.8% | UO-31 renal -91.2% | TK-10 renal -82.2% | ACHN renal -92% | CAKI-1 renal -96.5% | A498 renal -46.9% | CCRF-CEM leukemia -47.3% | MOLT-4 leukemia 0.81% | RPMI-8226 leukemia -63.5% | OVCAR-8 ovarian -22% | OVCAR-5 ovarian -78.5% | OVCAR-4 ovarian -93.2% | SK-OV-3 ovarian -78% | IGROV1 ovarian -88.8% | OVCAR-3 ovarian -85% | HS 578T breast -25.3% | NCI/ADR-RES ovarian 4.97%

O=C1NC(=O)C(c2ccccc2)(c2ccccc2)N1Cc1cn(-c2c3ccccc3nc3ccccc23)nn1
inactive: SK-MEL-2 melanoma 97.9% | EKVX NSCLC 80.4% | SN12C renal 83.6% | UO-31 renal 62.4% | TK-10 renal 74.9% | ACHN renal 81.5% | CAKI-1 renal 73.5% | A498 renal 77.7% | CCRF-CEM leukemia 64.6% | MOLT-4 leukemia 53.5% | SR leukemia 31.4% | OVCAR-5 ovarian 103% | OVCAR-4 ovarian 81.1% | SK-OV-3 ovarian 83.5% | IGROV1 ovarian 83.3% | OVCAR-3 ovarian 87% | HS 578T breast 83% | NCI/ADR-RES ovarian 87%

O=c1n(Cc2ccc3ccccc3c2)ccn1Cc1ccc2ccccc2c1
inactive: SK-MEL-2 melanoma 83% | EKVX NSCLC 96.6% | SN12C renal 91.2% | UO-31 renal 86.5% | TK-10 renal 82.7% | ACHN renal 74.3% | CAKI-1 renal 90% | A498 renal 105% | CCRF-CEM leukemia 117% | MOLT-4 leukemia 91.8% | SR leukemia 97% | OVCAR-5 ovarian 82.1% | OVCAR-4 ovarian 69.3% | SK-OV-3 ovarian 90.5% | IGROV1 ovarian 91.6% | OVCAR-3 ovarian 100% | HS 578T breast 86.9% | NCI/ADR-RES ovarian 86.8%

C#Cc1cccc(NC(=O)c2ccc(NC(=O)C=C)cc2)c1
inactive: SK-MEL-2 melanoma 79.3% [8.25 µM] | EKVX NSCLC 102% [8.25 µM] | SN12C renal 67.5% [8.25 µM] | TK-10 renal 69.9% [8.25 µM] | ACHN renal 63.8% [8.25 µM] | CAKI-1 renal 63.2% [8.25 µM] | A498 renal 40.8% [8.25 µM] | CCRF-CEM leukemia 71.5% [8.25 µM] | MOLT-4 leukemia 76.8% [8.25 µM] | RPMI-8226 leukemia 60.2% [8.25 µM] | OVCAR-8 ovarian 75.9% [8.25 µM] | OVCAR-5 ovarian 86.7% [8.25 µM] | OVCAR-4 ovarian 88.9% [8.25 µM] | SK-OV-3 ovarian 97% [8.25 µM] | IGROV1 ovarian 70.9% [8.25 µM] | OVCAR-3 ovarian 70.5% [8.25 µM] | HS 578T breast 94.2% [8.25 µM] | NCI/ADR-RES ovarian 73.9% [8.25 µM]
active: UO-31 renal -67.2% [8.25 µM]

O=c1[nH]c2c(ccc3cnccc32)c2c1CCC2
inactive: MOLT-4 leukemia 15.9% | OVCAR-8 ovarian 13.9% | OVCAR-4 ovarian 28.3%
active: SK-MEL-2 melanoma -15.9% | EKVX NSCLC -13.5% | SN12C renal 7.16% | UO-31 renal -11.5% | TK-10 renal -5.65% | ACHN renal 6.67% | CAKI-1 renal -19.9% | A498 renal -51.5% | CCRF-CEM leukemia -22.3% | RPMI-8226 leukemia -31% | OVCAR-5 ovarian -2.64% | SK-OV-3 ovarian 3.27% | IGROV1 ovarian -71% | OVCAR-3 ovarian -27% | HS 578T breast -21.8% | NCI/ADR-RES ovarian 7.35%

CC(=O)OC[C@H]1OC(Sc2sc(C(=O)c3ccc(Br)cc3)c(N)c2-c2nc3ccccc3s2)[C@H](OC(C)=O)[C@@H](OC(C)=O)[C@H]1OC(C)=O (some centres undefined)
inactive: SK-MEL-2 melanoma 112% | EKVX NSCLC 80.5% | SN12C renal 95.1% | UO-31 renal 61.4% | TK-10 renal 128% | ACHN renal 90.5% | CAKI-1 renal 67.6% | A498 renal 36.1% | CCRF-CEM leukemia 85.5% | MOLT-4 leukemia 79.3% | RPMI-8226 leukemia 65.5% | OVCAR-8 ovarian 80.3% | OVCAR-5 ovarian 105% | OVCAR-4 ovarian 46.9% | SK-OV-3 ovarian 57.3% | IGROV1 ovarian 68.8% | OVCAR-3 ovarian 67.1% | HS 578T breast 95.4% | NCI/ADR-RES ovarian 88.4%

COc1ccc(-c2nn(C(=O)c3cc(OC)c(OC)c(OC)c3)c3cc(N)ccc23)cc1
active: A498 renal -8.28% | OVCAR-3 ovarian 0.527%
inactive: SK-MEL-2 melanoma 55.8% | EKVX NSCLC 30.8% | SN12C renal 22.9% | UO-31 renal 23.7% | TK-10 renal 60.8% | ACHN renal 11.4% | CAKI-1 renal 46.2% | CCRF-CEM leukemia 17% | MOLT-4 leukemia 13.7% | RPMI-8226 leukemia 21.7% | OVCAR-8 ovarian 15.9% | OVCAR-5 ovarian 39.2% | OVCAR-4 ovarian 58.1% | SK-OV-3 ovarian 31.5% | IGROV1 ovarian 23.9% | HS 578T breast 35% | NCI/ADR-RES ovarian 15.6%

COc1ccc(-n2c(N)c(-c3nc4ccccc4[nH]3)cc(C#N)c2=O)cc1
inactive: SK-MEL-2 melanoma 105% | EKVX NSCLC 79.1% | SN12C renal 85% | UO-31 renal 77.8% | TK-10 renal 103% | ACHN renal 75.9% | CAKI-1 renal 92.3% | A498 renal 64% | CCRF-CEM leukemia 98.3% | MOLT-4 leukemia 99.3% | RPMI-8226 leukemia 92.3% | OVCAR-8 ovarian 69.8% | OVCAR-5 ovarian 99% | OVCAR-4 ovarian 77.5% | SK-OV-3 ovarian 111% | IGROV1 ovarian 103% | OVCAR-3 ovarian 107% | HS 578T breast 50.1% | NCI/ADR-RES ovarian 77.8%
